Assay results: PubChem BioAssay
Active and inactive are the calls of the source.

Assays:
Albumin (Bos taurus) = Albumin (Bos taurus) (UniProt P02769); test: compounds binding labelled BSA control protein – biochemical, small-molecule microarray, Alexa647 label, 635/667 nm fluorescence, artefact control for SMM control protein annotation, profiling panel (AID 1118); conditions: BSA-A647 binding, fluorescence 635 nm, higher = more signal;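 further: score merges 667 nm emission intensity and signal-to-noise per printed compound spot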
Chain of Albumin (Bos taurus) (P02769 whole entry, looked up): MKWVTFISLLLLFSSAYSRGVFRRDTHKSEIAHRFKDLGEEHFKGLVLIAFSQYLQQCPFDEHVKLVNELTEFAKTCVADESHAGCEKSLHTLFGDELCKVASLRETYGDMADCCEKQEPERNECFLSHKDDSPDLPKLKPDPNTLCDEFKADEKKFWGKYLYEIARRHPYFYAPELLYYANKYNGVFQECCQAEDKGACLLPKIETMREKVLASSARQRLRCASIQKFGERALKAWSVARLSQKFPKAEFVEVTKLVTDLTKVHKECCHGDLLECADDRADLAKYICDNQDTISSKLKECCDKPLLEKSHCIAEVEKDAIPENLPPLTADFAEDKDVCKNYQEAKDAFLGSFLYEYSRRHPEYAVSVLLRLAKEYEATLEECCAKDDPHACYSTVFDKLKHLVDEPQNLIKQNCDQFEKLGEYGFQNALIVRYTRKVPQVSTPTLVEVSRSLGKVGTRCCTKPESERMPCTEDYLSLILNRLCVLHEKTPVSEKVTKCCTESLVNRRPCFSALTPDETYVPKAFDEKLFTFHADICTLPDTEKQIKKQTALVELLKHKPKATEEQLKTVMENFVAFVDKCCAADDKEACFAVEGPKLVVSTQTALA

[1] = probe aXIP binding to arrayed compounds – biochemical, NeuroSMM set, 635/667 nm fluorescence, primary screen (AID 1119); conditions: small-molecule microarray, higher = more signal, called active from +8 up or from −8 down;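 further: probe is the protein aXip251-270 applied at 1 µg/mL to compound-printed slides; binding of probe to printed compounds measured as 667 nm fluorescence plus signal to noise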
[2] = probe aNOTCH3 binding on compound microarray – biochemical, small-molecule microarray, 635/667 nm fluorescence, primary screen (AID 1120); conditions: higher = more signal;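 further: probe is a biotin-tagged antibody raised against NOTCH3 rather than NOTCH3 protein; score merges spot fluorescence near 667 nm with spot signal to noise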
[3] = probe aNOTCH2 binding on compound microarray – biochemical, small-molecule microarray, 635/667 nm fluorescence, primary screen (AID 1121); conditions: higher = more signal;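 further: score merges feature fluorescence read at 667 nm with its signal to noise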
[4] = target: Carbonic anhydrase 2 (Homo sapiens) (UniProt P00918); test: compounds binding carbonic anhydrase 2 – biochemical, small-molecule microarray, Alexa647-labelled CAII, profiling panel (AID 1122); conditions: CAII-A647 binding fluorescence, higher = more signal
[5] = COS7 lysate on small-molecule microarray, probe aHis, 635 nm (AID 1123); conditions: COS7 cell lysate, fluorescence, higher = more signal;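 further: z-score combines 667nm fluorescence intensity with signal-to-noise per printed compound spot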
[6] = probe aLAP1 signal on lysate-treated microarray – cell lysate, small-molecule microarray, COS7 lysate, primary screen (AID 1124); conditions: probe aLAP1, fluorescence, higher = more signal;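 further: lysate comes from COS7 cells expressing LAP1 and is applied at 0.3 µg/mL; score merges spot fluorescence near 667 nm with signal-to-noise over triplicate slides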
Sam68 (KHDRBS1) = test: compounds binding KHDRBS1 protein – biochemical, small-molecule microarray, 635 nm fluorescence, primary screen (AID 1125); conditions: higher = more signal;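 further: score merges 667 nm channel intensity with signal to noise over triplicate slides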
[7] = tested on: Chordin-like protein 2 (CHRDL2); test: compounds binding chordin-like 2 – biochemical, small-molecule microarray, 635 nm fluorescence, primary screen (AID 1126); conditions: fluorescence 635 nm, higher = more signal;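 further: printed compound slides probed with Chrdl2 protein at 4 µg/mL for 1 h at 4 C; score merges 667 nm emission intensity with signal to noise over three replicate slides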
[8] = target: Concanavalin-A (Canavalia ensiformis) (UniProt P02866); test: compounds binding concanavalin A lectin – biochemical, small-molecule microarray, Alexa647 label, 635 nm, artefact control for SMM control protein annotation, primary screen (AID 1127); conditions: ConA-A647 binding fluorescence, higher = more signal;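 further: z combines 667 nm emission intensity with signal-to-noise across three replicate slides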
Chain of Concanavalin-A (Canavalia ensiformis) (P02866 whole entry, looked up): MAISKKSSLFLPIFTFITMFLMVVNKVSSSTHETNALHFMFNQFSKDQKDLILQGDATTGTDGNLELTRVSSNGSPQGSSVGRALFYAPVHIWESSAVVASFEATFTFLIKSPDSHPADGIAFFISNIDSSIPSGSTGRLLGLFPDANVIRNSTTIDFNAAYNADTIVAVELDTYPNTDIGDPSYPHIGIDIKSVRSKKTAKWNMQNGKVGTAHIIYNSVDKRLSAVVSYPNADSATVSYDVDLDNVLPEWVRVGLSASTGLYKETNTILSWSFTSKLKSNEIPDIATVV

[9] = compounds binding Alexa647 anti-His antibody – biochemical, small-molecule microarray, 635 nm fluorescence, artefact control for SMM control protein annotation, primary screen (AID 1128); conditions: higher = more signal;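 further: score merges feature fluorescence with signal-to-noise for each printed compound spot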
[10] = tested on: Human papillomavirus type 1a E7 protein (residues 1-88); test: HPV1a E7 small-molecule binders, primary screen, biochemical, small-molecule microarray, residues 1-88, 635 nm (AID 1129); conditions: small-molecule microarray binding, fluorescence 635 nm; higher = more signal
[11] = target: Focal adhesion kinase 1 (Homo sapiens) (UniProt Q05397); test: PTK2 protein binding on printed compound slides – biochemical, small-molecule microarray, 635/667 nm fluorescence, BSA, DTT, primary screen (AID 1130); conditions: 635 nm fluorescence, higher = more signal;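 further: composite of spot emission at 667 nm and signal to noise over triplicate slides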
Chain of Focal adhesion kinase 1 (Homo sapiens) (Q05397 whole entry, looked up): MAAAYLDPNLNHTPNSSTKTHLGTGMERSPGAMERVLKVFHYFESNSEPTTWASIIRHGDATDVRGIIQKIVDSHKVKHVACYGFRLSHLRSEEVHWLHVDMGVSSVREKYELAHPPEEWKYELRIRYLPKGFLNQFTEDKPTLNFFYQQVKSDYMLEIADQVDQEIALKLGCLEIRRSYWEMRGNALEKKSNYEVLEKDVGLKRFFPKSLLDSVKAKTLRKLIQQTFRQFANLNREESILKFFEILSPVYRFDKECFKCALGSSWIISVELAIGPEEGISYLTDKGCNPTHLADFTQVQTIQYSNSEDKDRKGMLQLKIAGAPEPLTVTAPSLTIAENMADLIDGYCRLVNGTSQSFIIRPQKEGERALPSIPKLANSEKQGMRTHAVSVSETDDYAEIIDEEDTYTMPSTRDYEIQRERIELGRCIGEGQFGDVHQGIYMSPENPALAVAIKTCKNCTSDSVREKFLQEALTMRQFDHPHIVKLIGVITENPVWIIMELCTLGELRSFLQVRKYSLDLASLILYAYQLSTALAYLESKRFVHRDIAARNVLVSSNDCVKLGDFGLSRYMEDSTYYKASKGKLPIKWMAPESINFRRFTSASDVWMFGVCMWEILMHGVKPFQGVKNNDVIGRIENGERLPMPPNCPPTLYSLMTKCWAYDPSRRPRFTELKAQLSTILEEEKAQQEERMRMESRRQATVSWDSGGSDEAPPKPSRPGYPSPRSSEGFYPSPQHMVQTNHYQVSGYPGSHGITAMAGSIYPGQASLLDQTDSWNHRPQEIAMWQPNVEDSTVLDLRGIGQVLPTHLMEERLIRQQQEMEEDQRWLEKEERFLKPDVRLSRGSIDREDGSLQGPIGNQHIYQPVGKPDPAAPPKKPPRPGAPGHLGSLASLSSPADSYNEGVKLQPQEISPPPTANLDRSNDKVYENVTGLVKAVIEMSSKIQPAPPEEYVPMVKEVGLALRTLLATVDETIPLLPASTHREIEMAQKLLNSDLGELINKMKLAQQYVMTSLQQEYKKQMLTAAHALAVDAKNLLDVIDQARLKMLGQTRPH

[12] = tested on: Fibrinogen (Alexa647-labelled); test: Alexa647-fibrinogen binding to printed small molecules – biochemical, small-molecule microarray, 635/667 nm fluorescence, artefact control for SMM control-protein annotation, profiling panel (AID 1131); conditions: fibrinogen-A647 binding fluorescence, higher = more signal;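 further: z-score merges 667 nm fluorescence with per-spot signal-to-noise over triplicate slides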
[13] = target: Follistatin (Homo sapiens) (UniProt P19883); test: FST protein binding to printed compounds – biochemical, small-molecule microarray, 635/667 nm fluorescence, primary screen (AID 1132); conditions: 635 nm fluorescence, higher = more signal
Chain of Follistatin (Homo sapiens) (P19883 whole entry, looked up): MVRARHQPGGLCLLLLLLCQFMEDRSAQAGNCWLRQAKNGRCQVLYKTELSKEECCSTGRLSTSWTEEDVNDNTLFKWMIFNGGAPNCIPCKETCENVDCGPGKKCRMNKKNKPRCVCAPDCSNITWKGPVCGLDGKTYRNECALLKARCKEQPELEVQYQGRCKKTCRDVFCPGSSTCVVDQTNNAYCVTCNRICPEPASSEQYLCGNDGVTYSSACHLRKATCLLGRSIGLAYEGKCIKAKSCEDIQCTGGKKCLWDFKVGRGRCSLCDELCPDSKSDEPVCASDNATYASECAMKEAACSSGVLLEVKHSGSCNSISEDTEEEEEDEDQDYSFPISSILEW

[14] = target: Fibroblast growth factor 2 (Homo sapiens) (UniProt P09038); test: basic fibroblast growth factor binding to printed compounds – biochemical, small-molecule microarray, 635/667 nm fluorescence, primary screen (AID 1133); conditions: FGF2, fluorescence 635/667, higher = more signal
Chain of Fibroblast growth factor 2 (Homo sapiens) (P09038 whole entry, looked up): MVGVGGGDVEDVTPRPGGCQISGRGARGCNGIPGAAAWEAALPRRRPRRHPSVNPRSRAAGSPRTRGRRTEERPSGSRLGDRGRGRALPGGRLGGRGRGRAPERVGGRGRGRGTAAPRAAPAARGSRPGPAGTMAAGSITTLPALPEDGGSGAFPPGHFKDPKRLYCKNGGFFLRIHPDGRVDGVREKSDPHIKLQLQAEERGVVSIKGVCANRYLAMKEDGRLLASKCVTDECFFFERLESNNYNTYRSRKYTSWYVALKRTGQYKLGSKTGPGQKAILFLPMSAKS

[15] = JC-1 mitochondrial potential readout, lung cancer cells – cell-based, A549, JC-1 fluorescence, basal, 24 h, 100 nL, profiling panel (AID 1138); conditions: higher = more signal;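 further: A549 lung adenocarcinoma cells under basal conditions with no added stimulus; test concentration not given here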
Lefty1 = Lefty1 protein binding to printed compounds – biochemical, small-molecule microarray, 635/667 nm fluorescence, primary screen (AID 1139); conditions: fluorescence 635/667, higher = more signal
[16] = tested on: wheat germ agglutinin (Triticum aestivum), Alexa647-labelled; test: Alexa647-WGA lectin binding to printed small molecules – biochemical, small-molecule microarray, 635/667 nm fluorescence, artefact control for SMM control-protein annotation, profiling panel (AID 1140); conditions: WGA-A647 binding, 635 nm fluorescence, higher = more signal;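 further: score merges 667 nm feature emission with signal to noise over triplicate slides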
[17] = target: Luciferin 4-monooxygenase (Photinus pyralis) (UniProt P08659); test: inhibition of purified Photinus pyralis luciferase – biochemical, luminescence, purified enzyme, 2006 set, primary screen (AID 1141); conditions: purified firefly luciferase, SteadyGlo luminescence, 30 min; higher = more signal, called active from +8 up or from −8 down;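 further: cell-free assay with purified firefly luciferase at 100 ng per well in PBS; test concentration not given here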
Chain of Luciferin 4-monooxygenase (Photinus pyralis) (P08659 whole entry, looked up): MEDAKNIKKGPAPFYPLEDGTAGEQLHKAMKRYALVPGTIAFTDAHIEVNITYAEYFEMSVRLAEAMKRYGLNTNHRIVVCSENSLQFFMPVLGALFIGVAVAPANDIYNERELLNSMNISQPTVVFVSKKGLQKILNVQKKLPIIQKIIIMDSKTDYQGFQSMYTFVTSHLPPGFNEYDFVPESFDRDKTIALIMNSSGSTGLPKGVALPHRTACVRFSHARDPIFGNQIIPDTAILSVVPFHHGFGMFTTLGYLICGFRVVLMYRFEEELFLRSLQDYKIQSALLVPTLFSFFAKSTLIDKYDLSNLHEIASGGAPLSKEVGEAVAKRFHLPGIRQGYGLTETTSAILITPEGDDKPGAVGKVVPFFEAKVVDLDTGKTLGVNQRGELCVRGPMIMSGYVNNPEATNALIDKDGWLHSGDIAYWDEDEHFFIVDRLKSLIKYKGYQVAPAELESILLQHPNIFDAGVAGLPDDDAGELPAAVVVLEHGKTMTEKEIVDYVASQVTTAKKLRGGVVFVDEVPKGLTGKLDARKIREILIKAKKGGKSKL

| SMILES | composite z-score (Albumin (Bos taurus)) | composite Z-score [1] | composite z-score [2] | composite z-score [3] | composite z-score [4] | composite z-score [5] | composite z-score [6] | composite z-score (Sam68 (KHDRBS1)) | composite z-score [7] | composite z-score [8] | composite z-score [9] | composite z-score [10] | composite z-score [11] | composite z-score [12] | composite z-score [13] | composite z-score [14] | z-score [15] | composite z-score (Lefty1) | composite z-score [16] | z-score [17] |
| --- | --- | --- | --- | --- | --- | --- | --- | --- | --- | --- | --- | --- | --- | --- | --- | --- | --- | --- | --- | --- |
| CC(C)C[C@@H]1NC(=O)[C@H]2C[C@@H](C(=O)NCCCCCCN(C)C)[C@@H](c3ccc(O)cc3)N2C1=O | -0.581 | 0.531 (inactive) | 0.0293 | -0.112 | 0.479 | 2.03 | 0.588 | 1.32 | 1.29 | 1.17 | 2.44 | 0.977 | 0.34 | 0.357 | 1.35 | 1.29 | -0.0361 | 1.19 | 0.115 | -0.263 (inactive) |
| C=CCNC(=O)[C@@H]1[C@H]2C(=O)O[C@H](c3ccccc3)[C@H](c3ccccc3)N2[C@H](c2ccc(OCCO)cc2)[C@@]12C(=O)Nc1ccc(C#Cc3ccc(OC)cc3)cc12 | 0.77 | 0.883 (inactive) | 0.102 | -0.0464 | 0.331 | 1.14 | 0.606 | 1.3 | 0.605 | 1.13 | 0.785 | 1.18 | 0.452 | 0.798 | 1.42 | 0.989 | -1.87 | 1.57 | 1.17 | -0.398 (inactive) |
| COCCCNC(=O)C1N=C(c2ccc(OCCCO)cc2)N(c2ccccc2)O1 (stereo not given) | 0.107 | -0.442 (inactive) | 0.0836 | -0.112 | 0.778 | 0.388 | -0.193 | 1.3 | -0.289 | 1.04 | 1.38 | 1.03 | 0.234 | 0.95 | 1.11 | 0.555 | 0.735 | 0.517 | 0.569 | -10.5 (active) |
| CC(C)N1C(=O)c2ccccc2[C@](C)(C(=O)NCc2ccccc2)[C@@H]1c1ccc(CO)cc1 | 0.182 | 1.32 (inactive) | -0.245 | -0.0323 | 0.703 | -0.129 | 0.967 | -0.484 | -0.798 | -0.866 | 3.09 | 0.29 | 0.239 | -1.77 | -0.24 | -0.131 | -0.39 | -0.554 | -0.444 | -1.06 (inactive) |
| COC(=O)c1c(CC[C@@H](CO)NC(=O)N[C@H](Cn2cc(Cc3ccccc3)nn2)C(C)C)oc(C(C)=O)c1C(=O)OC | 0.0007 | 0.255 (inactive) | -0.0159 | -0.202 | 0.43 | 0.889 | 0.0096 | 0.709 | 0.0618 | 0.321 | 0.583 | 0.641 | -0.0225 | 0.519 | 1.29 | 1.51 | 0.0865 | 1.24 | 0.261 | -0.0001 (inactive) |
| COCCOC(=O)N1C(=O)[C@@]2(c3cc(C#CCCO)ccc31)[C@H](C(=O)N1CCc3cc(OC)c(OC)cc3C1)[C@H]1C(=O)O[C@H](c3ccccc3)[C@H](c3ccccc3)N1[C@@H]2c1ccc(O)cc1 | -0.335 | 0.566 (inactive) | 0.0893 | -0.0846 | 0.471 | 2.33 | 0.255 | 1.29 | 0.425 | 1.04 | 1.89 | 1.22 | 0.831 | 0.904 | 0.949 | 0.622 | 0.188 | 0.791 | 0.393 | -0.407 (inactive) |
| [N-]=[N+]=Nc1ccccc1C[C@@]1(C(=O)NCCN2CCOCC2)N=C(c2ccc(OCCCO)cc2)O[C@@H]1c1ccccc1 | 0.831 | 0.255 (inactive) | 0.144 | -0.221 | 0.468 | 2.87 | 0.872 | 1.3 | -0.11 | 1.11 | 0.76 | 1.26 | 0.85 | 1.03 | 1.3 | 1.19 | 0.662 | 0.7 | 0.823 | -1.7 (inactive) |
| CCOC(=O)C=Cc1cc([N+](=O)[O-])ccc1O | -0.307 | -0.26 (inactive) | 0.0209 | -0.0162 | 0.802 | 0.751 | 0.422 | 0.471 | -1.26 | -0.0123 | -0.59 | -0.455 | -0.0779 | -0.429 | -0.907 | -0.652 | -2.31 | -0.83 | -0.0396 | 1.38 (inactive) |
| C=C(COC)/C(=C/C[C@@H](OC(C)=O)c1ccc(CO)o1)c1cnc2ccccc2c1 | 0.555 | 0.319 (inactive) | 0.25 | 0.0616 | 0.944 | 0.229 | 0.846 | 1.29 | 1.39 | 1.2 | 0.562 | 1.14 | -0.23 | 0.962 | 1.44 | 1.57 | -0.482 | 1.46 | 1.04 | -3.82 (inactive) |
